{"source": "ChEMBL document CHEMBL1157539", "about": "“Thousands of chemical starting points for antimalarial lead identification” (Nature, 2010)", "note": "Hit rate of the full screen: of about 13,000 compounds, fewer than 10 showed an effect of 50% or more. The list is a sample of the results.", "data": [{"tested_on": "Plasmodium falciparum", "assay": "GSK_TCMDC: Inhibition of Plasmodium falciparum 3D7 LDH activity, using an LDH reporter assay. Test compounds present at 2uM", "format": "functional, organism-based", "units": {"inhibition": "%"}, "values": [{"smiles": "COc1ccc(-c2ccc(NC(=O)c3ccccc3)cc2)cc1CN1CCCN(C)CC1", "inhibition": 3}, {"smiles": "C=CCn1c(=N)c(C(=O)NCc2ccc(F)cc2)cc2c(=O)n3cccc(C)c3nc21", "inhibition": 0}, {"smiles": "CC(C)(Oc1ccc(Cl)cc1)C(=O)NCCC1CCN(CCCCCNC(=O)/C=C/c2ccc(Cl)c(Cl)c2)CC1", "inhibition": 0}, {"smiles": "OC(CNCCCCCCNCC(O)c1ccc(Cl)c(Cl)c1)c1ccc(Cl)c(Cl)c1", "note": "(stereo not drawn)", "inhibition": 0}, {"smiles": "Cc1cccc2nc(-c3ccc(-c4ccc(NC(=O)C(=O)c5cccn5C)cc4)cc3)[nH]c12", "inhibition": 8}, {"smiles": "C[C@H]1CN(Cc2cccc(-c3cc(CNC(=O)c4cccc(CC5CCN(C)CC5)c4)ccc3F)c2)CCN1C", "inhibition": 2}, {"smiles": "Nc1c(I)cc(C(=O)Nc2ccc3nc4c(c(N)c3c2)CCCC4)cc1I", "inhibition": 2}, {"smiles": "FC(F)(F)c1cccc(Nc2nc3nonc3nc2NC2C3CC4CC(C3)CC2C4)c1", "note": "(stereo not drawn)", "inhibition": 0}, {"smiles": "COc1ccc2nccc([C@@H](O)CN3CCC(NCc4cc5cccc(O)c5[nH]4)CC3)c2c1", "inhibition": 0}, {"smiles": "Fc1ccc2[nH]c(-c3cccc(-c4cccc(CN5CCN(c6cnccn6)CC5)c4)c3)nc2c1", "inhibition": 0}, {"smiles": "O=C(Cc1ccccc1)NC(c1ccc(Cl)cc1)c1ccc2cccnc2c1O", "note": "(stereo not drawn)", "inhibition": 0}, {"smiles": "Cc1noc(C)c1-c1ccc2c(Nc3ccccc3C(C)(C)C)c(C(=O)NCc3ccccc3)cnc2c1", "inhibition": 0}, {"smiles": "Cc1cccc2nc(-c3ccc(-c4cccc(NC(=O)c5cncn5C)c4)s3)[nH]c12", "inhibition": 0}, {"smiles": "CC(C)CNCc1cccc(-c2cccc(CN(CCCN3CCN(C)CC3)C(=O)CCC3CCCC3)c2)c1", "inhibition": 0}, {"smiles": "Cc1cc(NC2CCN(CC3CCCCC3)C2)nc(Nc2ccc(Cl)cc2)n1", "note": "(stereo not drawn)", "inhibition": 0}, {"smiles": "Cc1noc(C)c1-c1ccc2c(Nc3cccc4c3-c3ccccc3C4=O)c(C(=O)NCc3ccccc3I)cnc2c1", "inhibition": 2}, {"smiles": "CC(=O)Nc1ccc(OCCCCN(Cc2ccccc2C(F)(F)F)c2ccc(C#N)c(C(F)(F)F)c2)c(Cl)c1", "inhibition": 0}, {"smiles": "COc1ccc(-c2cccc(NC(=O)c3ccc(Cl)cc3)c2)cc1CN1CCNCC1", "inhibition": 0}, {"smiles": "COc1ccc2c(NN=Cc3ccc(F)cc3)ccnc2c1", "inhibition": 0}, {"smiles": "COc1ccc(C=NN=c2cc(C)[nH]c3ccccc23)cc1OC", "inhibition": 0}, {"smiles": "COC(=O)c1cccc(CNCc2ccc(-c3cccc(-c4nc5cc(C(F)(F)F)ccc5[nH]4)c3)cc2)c1", "inhibition": 6}, {"smiles": "CCn1c(-c2nonc2N)nc2c(-c3ccccc3)ncc(OCCCCNCCc3ncc[nH]3)c21", "inhibition": 0}, {"smiles": "CCc1c[nH]c2c(N3CCCS3(=O)=O)cc(C(=O)N[C@@H](Cc3ccccc3)[C@H](O)CNC(C)(C)CCCC(C)C)cc12", "inhibition": 0}, {"smiles": "COc1ccc(C2CCC(NCCCCNC(=O)c3ccc(NC(=O)c4ccc(Cl)cc4)cc3)CC2)cc1", "note": "(stereo not drawn)", "inhibition": 0}, {"smiles": "Cc1c(-c2ccc(C(=O)NC3CC(C)(C)NC(C)(C)C3)cc2)[nH]c2cc(Cl)c(Cl)cc12", "inhibition": 0}, {"smiles": "O=C(Nc1cccc(F)c1)c1ccc(C(=O)NC2CCN(CC3CCCCC3)CC2)cc1", "inhibition": 0}, {"smiles": "CC(C)NCc1ccc(-c2ccc(NC(=O)c3ccc(C#N)cc3)cc2)cc1", "inhibition": 0}, {"smiles": "FC(F)(F)c1ccc2[nH]c(-c3ccc(-c4cccc(CN5CCN(c6ccncc6)CC5)c4)cc3)nc2c1", "inhibition": 2}, {"smiles": "O=C(Nc1nc(-c2ccccn2)cc2ccccc12)c1cccc(Cl)c1", "inhibition": 0}, {"smiles": "NC(=O)C1CCN(Cc2cccc(-c3cccc(-c4nc5cc(F)ccc5[nH]4)c3)c2)CC1", "inhibition": 3}, {"smiles": "CC(C)(C)c1ccc(CNC(=O)c2ccc(CNC3CCC(N)CC3)s2)cc1", "note": "(stereo not drawn)", "inhibition": 4}, {"smiles": "CC1(C)N=C(N)N=C(N)N1c1ccc(Cl)c(Cl)c1", "inhibition": 0}, {"smiles": "Cc1cc(=NN=Cc2ccccc2Cl)c2ccc(F)cc2[nH]1", "inhibition": 0}, {"smiles": "Cc1cc(CNCCCCCCCNCc2ccc(-c3ccccc3)cc2)ccc1O", "inhibition": 0}, {"smiles": "Cc1cc(=NN=Cc2ccc(F)cc2)c2ccc(C(F)(F)F)cc2[nH]1", "inhibition": 0}, {"smiles": "COc1cc(C=NN=c2cc(C)[nH]c3ccccc23)cc(OC)c1OC", "inhibition": 0}, {"smiles": "O=C(NCCc1ccccc1)N(Cc1ccccc1-c1ccc(CNC2CCCC2)cc1)C1CCN(Cc2ccccc2)CC1", "inhibition": 1}, {"smiles": "CCN(CC)CCN(Cc1ccc(-c2ccc(C(F)(F)F)cc2)cc1)C(=O)Cn1c(CCc2cccc(F)c2F)nc(=O)c2ccc(F)cc21", "inhibition": 3}, {"smiles": "COc1ccc(CNCc2ccc(F)cc2)cc1-c1ccc(OC)c(S(=O)(=O)NCCN2CCCC2)c1", "inhibition": 5}, {"smiles": "COc1ccc2c(N/N=C/c3cccc([N+](=O)[O-])c3)ccnc2c1", "inhibition": 5}, {"smiles": "CCCCN1CCN(CCCNc2c3ccccc3nc3ccccc23)CC1", "inhibition": 0}, {"smiles": "CON=Cc1ccn(-c2ccc(O)c3c2C[C@H]2C[C@H]4[C@H](N(C)C)C(O)=C(C(N)=O)C(=O)[C@@]4(O)C(O)=C2C3=O)c1", "inhibition": 0}, {"smiles": "CN(C)Cc1ccc(-c2ccc3c(Nc4ccc(Cl)cc4F)ccnc3c2)o1", "inhibition": 0}, {"smiles": "CN(C)c1ccc(-c2nc3cc(N)ccc3[nH]2)cc1", "inhibition": 0}, {"smiles": "Cc1cc(O)c(-c2cccc(Oc3ccc(Cl)cc3)c2)c(C)n1", "inhibition": 0}, {"smiles": "O=C(CNC(=O)c1ccc(O)cc1)Nc1ccc(-c2cccc(-c3nc4cc(C(F)(F)F)ccc4[nH]3)c2)cc1", "inhibition": 3}, {"smiles": "CCOc1cc[nH]c(=O)n1", "inhibition": 5}, {"smiles": "O=C(NCCCCN1CCC(c2ccc3c(c2OCCO)CCCC3)CC1)c1ccc2oc(-c3ccc(C(F)(F)F)cc3)cc2c1", "inhibition": 4}, {"smiles": "FC(F)(F)COc1ccc2ccccc2c1CCNCCCCNCCc1c(OCC(F)(F)F)ccc2ccccc12", "inhibition": 0}, {"smiles": "COc1ccc2nccc(N3CCC(CCNCc4cc5c(cn4)OCCO5)CC3)c2n1", "inhibition": 7}, {"smiles": "Cc1c2ccc(N(C)c3ccnc(Nc4ccc5c(c4)nc(NC(C)C)n5C)n3)cc2nn1C", "inhibition": 0}, {"smiles": "COc1ccc(CNC(=O)Nc2cccc(-c3csc(NC(=N)N)n3)c2)cc1", "inhibition": 1}, {"smiles": "O=C(C=Cc1ccc(Cl)c(Cl)c1)NCCCCCN1CCC(CCNC(=O)/C=C/c2ccccc2)CC1", "inhibition": 0}, {"smiles": "CCN(CC)CCN(Cc1ccc(-c2ccc(C(F)(F)F)cc2)cc1)C(=O)Cn1c(CCc2ccc(F)cc2)nc(=O)c2ccccc21", "inhibition": 0}, {"smiles": "Cn1cccc1C(=O)C(=O)Nc1cccc(-c2ccc(-c3nc4cc(C(F)(F)F)ccc4[nH]3)cc2)c1", "inhibition": 0}, {"smiles": "CC(=O)Nc1ccc(C(=O)Nc2cccc(-c3cccc(-c4nc5cc(F)ccc5[nH]4)c3)c2)cn1", "inhibition": 1}, {"smiles": "Nc1ncc(-c2ccc3nccc(-c4ccncc4)c3c2)cc1S(=O)(=O)N1CCCCC1", "inhibition": 3}, {"smiles": "Cc1cc(NCC(c2ccccc2)c2ccccc2)nc(NCC2CCCCC2)n1", "inhibition": 3}, {"smiles": "N#Cc1cccc(C(=O)Nc2ccc(-c3ccc(CN4CCCC4)cc3)cc2)c1", "inhibition": 0}, {"smiles": "Cc1[nH]c(C)c(-c2ccc(OCc3cc(F)cc(F)c3)nc2)c(=O)c1Cl", "inhibition": 0}, {"smiles": "CC(=O)Nc1ccc(CCNC(C)Cc2ccc(C(=O)Nc3ccc(CC(C)NCCc4cccc(Cl)c4)cc3)cc2)cc1", "note": "(stereo not drawn)", "inhibition": 0}, {"smiles": "c1cc(-c2ccc(CNCCCN3CCOCC3)cc2)cc(-c2nc3ccccc3[nH]2)c1", "inhibition": 0}, {"smiles": "Clc1ccccc1C=NN=c1cc[nH]c2ccccc12", "inhibition": 0}, {"smiles": "O=C1CCCN1CCCNCc1ccc(-c2ccc(-c3nc4cc(F)ccc4[nH]3)cc2)cc1", "inhibition": 0}, {"smiles": "Cc1[nH]c(C)c(-c2ccc(C#Cc3ccc(F)cc3F)cc2)c(=O)c1Br", "inhibition": 0}, {"smiles": "COc1ccc(OC)c(-c2ccc(=O)n(CC(=O)Nc3cccc4ccccc34)n2)c1", "inhibition": 3}, {"smiles": "CC(C)(C)c1ccc(CNC(=O)/C=C/c2ccc(-c3nc4cc(C(C)(C)C)ccc4[nH]3)cc2)cc1", "inhibition": 0}, {"smiles": "CN(C)CCCN1CCN(Cc2ccc(-c3ccc(-c4nc5ccccc5[nH]4)s3)cc2)CC1", "inhibition": 4}, {"smiles": "CC(C)Nc1nc(NCCc2c[nH]cn2)nc(Nc2ccc(Oc3ccccc3)cc2)n1", "inhibition": 1}, {"smiles": "CN1CCC(NC(=O)c2cc(Oc3ccc4c(c3)CCN4C(=O)Nc3cccc(C(F)(F)F)c3)ccn2)CC1", "inhibition": 0}, {"smiles": "FC(F)(F)COc1c(CCNCCCCNCCc2ccc3ccccc3c2OCC(F)(F)F)ccc2ccccc12", "inhibition": 0}, {"smiles": "CN(CCN)Cc1cccc(-c2cccc(-c3nc4cc(C(F)(F)F)ccc4[nH]3)c2)c1", "inhibition": 0}, {"smiles": "CC(C)CCCC(C)NC[C@@H](O)[C@H](Cc1ccccc1)NC(=O)c1cc(N2CCCC2=O)cc(N(c2ccccc2)S(C)(=O)=O)c1", "note": "(stereo partly drawn)", "inhibition": 0}, {"smiles": "ON=C(c1nc2ccccc2[nH]1)c1nc2ccccc2[nH]1", "inhibition": 6}, {"smiles": "O=S(=O)(NCCN1CCCC1)c1cccc(-c2ccc(CNCc3ccsc3)cc2)c1", "inhibition": 6}, {"smiles": "COc1cccc(CCc2nc3c(N4CCC(Cc5ccccc5)CC4)cccc3n2CC2CNCCO2)c1", "note": "(stereo not drawn)", "inhibition": 4}, {"smiles": "CCN(CC)CCN(Cc1ccc(-c2ccc(C(F)(F)F)cc2)cc1)C(=O)Cn1c(CCc2ccc(F)c(C#N)c2)nc(=O)c2ccccc21", "inhibition": 0}, {"smiles": "CCc1c(CCNCCCCCCNCCc2ccc(Br)cc2)ccc(O)c1O", "inhibition": 0}, {"smiles": "Nc1c2c(nc3ccc(Oc4ccc(Cl)cc4)cc13)CCCC2", "inhibition": 0}, {"smiles": "Cc1cc(N[C@@H](Cc2ccccc2)C(=O)NCc2cccs2)nc(NCCc2ccccn2)n1", "inhibition": 0}, {"smiles": "COc1cc(C=CC(=O)N2CCC(CCN3CCC(c4c[nH]c5ccccc45)CC3)CC2)cc(OC)c1", "inhibition": 0}, {"smiles": "COc1cc2nc(N3CCC(CNC(=O)c4ccc(NC(=O)c5ccc(Cl)cc5)cc4)CC3)nc(N)c2cc1OC", "inhibition": 0}, {"smiles": "CCNC1=NC2=C(CC(C(C)(C)C)CC2)C2(CCC(C(C)(C)C)CC2)S1", "note": "(stereo not drawn)", "inhibition": 4}, {"smiles": "Cc1ccc(Cc2c[nH]c(NCCSCc3ccc(CN4CCOCC4)o3)nc2=O)cn1", "inhibition": 0}, {"smiles": "Cc1cc(-c2c[nH]c3ncc(-c4cccc5ncccc45)cc23)ccc1C(=O)O", "inhibition": 0}, {"smiles": "Cc1cccc2nc(-c3ccc(-c4ccc(CN5CCCCC5)cc4)cc3)[nH]c12", "inhibition": 0}, {"smiles": "Cc1cc(I)ccc1Nc1nc2nonc2nc1Nc1ccc(I)cc1C", "inhibition": 0}, {"smiles": "CS(=O)(=O)c1ccc(CNCc2ccc(-c3cccc(-c4nc5cc(C(F)(F)F)ccc5[nH]4)c3)cc2)cc1", "inhibition": 8}]}]}
